The supplement of paper PMC6555819

Assays:
Experiment in all cases: PBM binding z-score (relative to random genomic background probes); higher = stronger binding; sequences stand for … in GC…GCGATTGACAGCGTAGAATGAAGG
[1] = tested on: RARb homodimer (NR concentration 270 nM)
Outline: (§1)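 For binding z-scores, the reference was random background probes on custom Agilent 4×180K protein-binding microarrays. These arrays were incubated 1 h with ligand-free nuclear receptor dimers in PBS pH 7.4, 2% milk, 0.02% Triton X-100, 1 mM DTT, 0.2 mg/mL BSA and 0.4 mg/ml salmon testes DNA. Fluorescence was scanned after antibody detection of each partner (one per run) and regression-normalized.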

[2] = tested on: RARg:RXRa (NR concentration 270 nM, RXRa partner concentration 90 nM)
Outline: as §1

[3] = tested on: RARg homodimer (NR concentration 270 nM)
Outline: as §1

[4] = tested on: RXRa DBDmut IVT, anti-RXR (DBD mutation: RXRa K156A/R161A, NR concentration 90 nM)
Outline: as §1

[5] = tested on: RXRa homodimer (NR concentration 180 nM)
Outline: as §1

[6] = tested on: THRa:RXRa (NR concentration 90 nM, RXRa partner concentration 90 nM)
Outline: as §1

[7] = tested on: THRa homodimer (NR concentration 90 nM)
Outline: as §1

[8] = tested on: VDR:RXRa (NR concentration 270 nM, RXRa partner concentration 90 nM)
Outline: as §1

[9] = tested on: VDR homodimer (NR concentration 270 nM)
Outline: as §1

Sequence | PBM binding z-score [1] | PBM binding z-score [2] | PBM binding z-score [3] | PBM binding z-score [4] | PBM binding z-score [5] | PBM binding z-score [6] | PBM binding z-score [7] | PBM binding z-score [8] | PBM binding z-score [9]
ATCTCTAGGTATCCAAGTTCAGTGAATGCCGAAC | 1.46 | 0.373 | 0.76 | 0.842 | 0.354 | 0.837 | 0.736 | 2.38 | 2.5
ATCGAAAGGTCGAGGTGAGTATAGAGAAAGGGAA | 2.86 | 4.31 | 4.51 | 0.657 | 4.3 | 2.81 | 0.624 | 2.69 | 0.373
CGAACTAGGTCAGAACAGGACAGGGAAGGATGAT | 2.37 | 2.58 | 2.91 | 0.62 | 1.26 | 3.92 | 0.578 | 0.511 | 0.472
TGAATGAGGTTAAAGATAAGGGAACGTGGCGTCG | 0.5 | 2.21 | 1.32 | 1.25 | 2.88 | 2.37 | 0.283 | 1.36 | 0.766
GCTGGTAGGTCAACTGATGGTCAGCTAAAGCTCG | 3.79 | 5.73 | 5.34 | 1.57 | 3.65 | 2.54 | 0.0326 | 2.01 | 0.11
TACCCTAGGTCATGCGGGCCAGTATAGTGTCGGC | 3.28 | 4.07 | 4.89 | 0.8 | 3.33 | 3.18 | 1.48 | 3.23 | 1.26
TTACCAAGGTTAGCTGAGGTCGTTGATCCAACTC | 2.06 | 1.68 | 1.41 | 0.854 | 1.84 | 5.01 | 2.13 | 5.09 | 2.87
ACTAGCAGGCCAAGGATCACTCAAGATTAGTCCG | -0.025 | 0.215 | 0.422 | -0.378 | 0.137 | -0.0655 | -0.556 | -0.428 | -0.55
CGTCAAAGTTCAACTAAGGTGACGTAAAGCACGC | 4.55 | 5.96 | 6.76 | 4.56 | 5.33 | 5.17 | 1.95 | 4.87 | 4.18
TCTTATAGGTAATACAGGTGAAAGTCGGCATCTA | 0.728 | 0.769 | 0.709 | 1.75 | 1.18 | 1.09 | 0.611 | 1.36 | 0.529
CGTCCAAGGTCAGAGAGGTGAGTGAATGCCGAGT | 3.85 | 4.7 | 5.44 | 3.06 | 3.79 | 3.81 | 2.28 | 4.78 | 2.26
GCTCGGAGGAGAAGGTCAGAGCTTTGTCCGTAGA | 2.4 | 2.15 | 2.28 | -0.281 | 2.08 | 1.15 | -0.793 | 0.324 | -0.592
TGATTGAGGTTAAAGATCAGGGAACGTGGCGTCG | 1.01 | 2.5 | 1.35 | 0.759 | 3.67 | 2.57 | 0.317 | 1.94 | 0.679
TCTATTAGCTGAAGGGCAACCGACGAGTCCGTTT | 0.986 | 0.404 | 0.211 | 0.755 | 0.365 | -0.0875 | -0.551 | 0.475 | 0.695
ACTATTGGTTGAGACGAGGGCAACCGATAGGTTG | 1.15 | 0.833 | 0.715 | 0.116 | 0.596 | 2.69 | 0.731 | 0.873 | 1.02
CGTCCAAGGTCAGAGAGGTCAGTGATTGCCGAGT | 5.16 | 6.26 | 7.26 | 3.31 | 5.33 | 4.13 | 3.03 | 7.23 | 5.48
ATCTCTAGGTAAAGTGCAGTGAAAGATCGATAGA | 0.108 | 0.474 | 0.497 | 0.0332 | 0.222 | 0.316 | -0.174 | 0.146 | -0.0309
CCTACTGCGCCAAAGGTCATTGATTCCAATGCTC | 4.88 | 5.4 | 4.69 | 2.16 | 6.21 | 3.46 | 1.9 | 4.85 | 3.56
GCGACTGGGGCATCAGCTGGTTACCATAACTTAA | 0.0831 | 0.0774 | 0.0488 | -0.446 | -0.273 | -0.306 | -0.655 | -0.49 | -0.58
AGAATGAGGTTATACGTAGATTAGGGAAGAAAGT | 0.89 | 1.67 | 1.05 | 1.49 | 2.3 | 2.27 | 0.694 | 1.44 | 1.09
ACTTACGGGTCAACGAGGTTCTAGCACGCGTATA | 3.24 | 5.08 | 4.31 | 2.18 | 5.1 | 3.34 | 0.629 | 6.52 | 2.01
CCTAGTTGGTCAAGGTGACACACGCTATAGGTAC | 1.8 | 1.49 | 1.74 | 0.165 | 1.05 | 2.06 | 1.65 | 0.694 | 0.83
ATCGAAAGGTCGTCAGGTGAGTATACAGAAAGGC | 2.67 | 4.34 | 3.83 | 2.04 | 4.71 | 3 | 1.33 | 3.72 | 1.8
TAGCCTAGGTCATTCAGGGGCCAGTGTAGAAAGC | 3.6 | 6.11 | 4.75 | 1.83 | 3.15 | 3.58 | 0.809 | 3.33 | 1.58

Sequence | PBM binding z-score [1] | PBM binding z-score [2] | PBM binding z-score [3] | PBM binding z-score [4] | PBM binding z-score [5] | PBM binding z-score [6] | PBM binding z-score [7] | PBM binding z-score [8] | PBM binding z-score [9]
CAAACTACGTCAAGGTCAAAGTCGGTTTGTGCCA | 4.2 | 4.46 | 4.3 | 2.66 | 4.77 | 3.96 | 3.63 | 4.45 | 4.35
CAAACTATGTCAAGAGGTCAAAGTCCGCTTCCCG | 4.59 | 5.95 | 5.29 | 2.09 | 6.87 | 3.65 | 1.79 | 5.15 | 4.22
TCATGTAGATCAAAGGTTAAGAAAGCCGAAGCCT | 1.55 | 1.96 | 0.89 | 1.08 | 3.55 | 1.37 | -0.229 | 1.66 | -0.0577
CAAACTAGGTCACCGGAAGGTCAGAGTCCGCATG | 5.45 | 7.9 | 7.02 | 1.63 | 5.06 | 4.19 | 2.73 | 4.86 | 2.14
CTCGAAAGGTCGGTTGAGGTGAGTCTACGGATAA | 2.36 | 2.73 | 2.99 | 1.03 | 2.34 | 5.01 | 1.58 | 2.45 | 0.44
TCATATAGGTAATGGTGAAAGTCGAACGATATGA | -0.191 | 0.377 | 0.547 | 0.843 | 0.587 | -0.0618 | -0.634 | 0.243 | -0.582
GCATCTAGGTAATACAAGGTGAAAGTCCGATTGT | 0.893 | 0.422 | 0.244 | -0.0985 | 0.576 | 3.63 | 1.22 | 0.32 | -0.188
TCTGCTAGGTCTACGATGGTCAGCTAATCTGCTA | -0.552 | -0.506 | -0.409 | 0.00299 | -0.775 | -1.43 | -1.26 | -0.625 | -1.28
AGAACGAGGGCACGCTGAGTTAATAGCAGAGTAG | 0.988 | 2.08 | 2.41 | 1.8 | 1.44 | 2.05 | 0.0156 | 1.69 | 1.08
CTAACAAGGTGAACAAGGTCGTTGATTACTATTC | 1.94 | 1.79 | 1.76 | 1.6 | 1.84 | 3.24 | 1.84 | 6.27 | 2.19
TCTTGTAGATCAGCAGGTTAAGACAGCTGGCCAA | 0.0345 | 0.0307 | -0.276 | 0.415 | 0.431 | 0.272 | -0.416 | 0.176 | -0.184
CCGAGTAGGTAATGGGGCATTCAGGCAACGGTGA | 0.64 | -0.0696 | 0.0893 | -0.575 | 0.0759 | 0.219 | 0.00825 | -0.509 | -0.22
CTACCAAGGCGAACAAGGTCGTTGATTACTATTC | 0.781 | 0.29 | 0.0992 | 0.854 | 0.744 | 2.38 | 0.72 | 2.59 | 1.38
ACAGACAGGTGAGTGAATGTAACTCAGCTGGACG | -0.316 | 0.386 | 0.453 | -0.311 | 0.676 | 0.0176 | -0.644 | -0.36 | -0.199
TCGAGTAGGTCACCAATGGGGCATTCAGCTTTCT | 3.59 | 5.11 | 4.61 | 0.972 | 3.44 | 2.42 | -0.0324 | 2.62 | 0.0095
GCTGCTAGGTCAGGTTGGTCAGTTAACGGGTACG | 2.75 | 2.59 | 3.38 | 0.795 | 1.02 | 2.03 | 1.2 | 1.02 | 0.71
CCTAGTTGGTCAGGACGTCACACACCGGATATGA | 0.767 | 0.464 | 0.776 | 0.386 | 0.296 | 0.673 | 1.03 | 0.236 | 0.558
CGTCAAAGTTCAACTAAGGTAACGTGAAGCACGC | 4.14 | 6.07 | 6.8 | 4.62 | 5.49 | 5.14 | 1.68 | 4.37 | 3.84
CTCGAAAGGTCGGTTGAGGGGAGTATACGGATAA | 1.86 | 2.44 | 2.58 | 0.704 | 2.14 | 4 | -0.23 | 1.24 | 0.528
CGAACTAGCTCATTGACAGGACAGTGAATAGTAA | 0.184 | -0.00563 | 0.0455 | 0.00616 | -0.33 | -0.0508 | -0.291 | -0.486 | -0.0514
CCTACTGGGACATTCAGAGGTCATTGATCATATG | 4.09 | 3.72 | 3.06 | 1.77 | 4.05 | 3.38 | 1.9 | 4.18 | 4.08
CCTACCGGGCCAAAAAGGTCATTGATGCCGATAA | 4.59 | 4.5 | 3.96 | 0.185 | 4.6 | 3.29 | 1.04 | 5.13 | 3.13
TGAATGAGGTAAAAGATCAGGGAACGTGGCGTCG | -0.605 | 0.328 | 0.294 | -0.708 | 0.851 | 1.3 | -0.2 | -0.131 | -0.398
CCTCGGAGGACAGAAGGTCATAGCTGTCCGCTTT | 3.97 | 4.4 | 3.92 | 0.657 | 3.43 | 2.95 | 0.318 | 2.69 | 1.45
